# Data taken from PubChem BioAssay (Tox21).
# Results filed as inconclusive are left out. Values without a mark were called inactive. Activity calls are given as the source filed them. The call rests on the fitted dose curve; in most records, active means well fitted activation curve with a large enough effect in the repeat runs; inconclusive means weak or mixed curves; inactive means no such curve, though single readings can be large or run the other way.
# Biological target: Nuclear receptor subfamily 1 group I member 3 (Homo sapiens) (UniProt Q14994)
# Sequence (Q14994 whole entry, looked up): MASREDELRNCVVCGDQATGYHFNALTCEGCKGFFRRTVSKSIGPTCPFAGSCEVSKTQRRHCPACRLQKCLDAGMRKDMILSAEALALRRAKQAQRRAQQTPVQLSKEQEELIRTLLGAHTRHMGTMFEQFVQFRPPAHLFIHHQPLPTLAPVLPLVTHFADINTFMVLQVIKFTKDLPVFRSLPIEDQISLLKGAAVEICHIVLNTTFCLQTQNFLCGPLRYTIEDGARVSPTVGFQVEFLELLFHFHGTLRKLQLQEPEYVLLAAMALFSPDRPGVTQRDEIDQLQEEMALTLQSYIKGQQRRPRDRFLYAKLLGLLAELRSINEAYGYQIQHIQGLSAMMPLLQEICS
# Test: qHTS assay to identify small molecule agonists of the constitutive androstane receptor (CAR) signaling pathway (AID 1224839); further: nearly all actives have a fitted effect of over 15% in size;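 on activation: HepG2 cells stably carrying human CAR and a CYP2B6 luciferase reporter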
# Details: HepG2 hCAR CYP2B6-luciferase, agonist mode, 24 h; series mostly up to 92.4 µM; activation: at the top concentration
# Excerpt: National Center for Advancing Translational Sciences [NCATS] NIH Chemical Genomics Center [NCGC] U.S. Environmental Protection Agency [EPA] National Institutes of Environmental Health Sciences [NIEHS] National Toxicology Program [NTP] Assay overview: The constitutive androstane receptor (CAR) is a nuclear receptor which regulates multiple drug metabolizing enzymes (DMEs) and transporters. Activating CAR will generally increase the transcription and subsequent translation of CYP2B6 and CYP3A4. These two DMEs represent about 50% of the drug metabolizing potential in the body. […] Recently, there have also been studies performed indicating CARs role in energy metabolism and cancer therapy. Therefore, inducing CARs activity could have a potential effect on diabetes and cancer. Identifying environmental toxins and compounds which modulate CAR, through the use of the Tox21 10K compound collection, will be an important step in determining the toxicity and potential therapeutic effects these factors will have on the human body.
# Assay Protocol Summary: A double-stable (hCAR and CYP2B6-2.2kb) transfected cell line, derived from human hepatoma (HepG2) cells, was utilized for the duration of the quantitative high-throughput screens. The HepG2-CYP2B6-hCAR cells suspended in DMEM culture medium supplemented with 10% FBS, 5 ug/mL blasticidin, 0.5 mg/mL geneticin, 100 U/mL penicillin and 100 ug/mL streptomycin were dispensed at 2500 cells/4 uL/well in 1536-well white solid bottom plates using a Multidrop Combi. After the assay plates were incubated at 37 C/5% CO2 for 4 hrs, 23 nL of compounds at 15 concentrations (from 5-48 columns) or positive control (from 1 to 4 columns) were transferred to the assay plates using a Pintool station. One uL of PK11195, was added using a Flying Reagent Dispenser to generate a final concentration of 0.75 uM PK11195 inside each well. After a 24 hr incubation period at 37 C/5% CO2, four uL of ONE-Glo reagent was added into the assay plates using a Flying Reagent Dispenser. After a 30 min incubation period at room temperature, the luminescence intensity in the assay plates was measured using a ViewLux plate reader.
# On the % scale 0 is the no-effect control and ±100 the full control effect; potency means the concentration at half of the fitted maximal effect.
SMILES,Potency,activation
CC1CCCCC1NC(=O)Nc1ccccc1 (stereo not given),30.6 µM (active),–
CCCCCCI,–,-3.91%
N#CCNCC#N,–,-1.41%
CN(N=O)C(N)=O,–,0.576%
CNC(=O)N(C)c1nc2ccccc2s1,24.3 µM (active),–
Nc1n[nH]c(N)n1,–,-16.4%
N#CC(CCc1ccc(Cl)cc1)(Cn1cncn1)c1ccccc1 (stereo not given),21.7 µM (active),–
CC(=O)C(Cl)Cl,–,-1.03%
COC(=O)C(c1ccccc1)C1CCCCN1 (stereo not given),–,-1.79%
CN1CCN(C(=O)O[C@H]2c3nccnc3C(=O)N2c2ccc(Cl)cn2)CC1,–,-1.83% [at 42.5 µM]
BrCCCCCCBr,–,0.538%
C[C@H]1CCC[C@H](O)CCCCCc2cc(O)cc(O)c2C(=O)O1,–,4.87%
CNC(=O)Oc1c(C(C)(C)C)cc(C)cc1C(C)(C)C,10.9 µM (active),–
CCCCc1c(C)nc(NCC)[nH]c1=O,–,7.9%
CC(Cl)(Cl)[N+](=O)[O-],–,-0.2%
CC(C)(C)C(=O)C(Oc1ccc(Cl)cc1)n1cncn1 (stereo not given),–,4.28%
CCOP(=S)(OCC)Oc1cc(-c2ccccc2)on1,34.4 µM (active),–
NC1=NC(=O)C(c2ccccc2)O1 (stereo not given),–,-0.949% [at 42.5 µM]
CC1=C(C(=O)Nc2ccccc2)S(=O)(=O)CCO1,–,-4.6%
C=C(C)CN(CC)c1c([N+](=O)[O-])cc(C(F)(F)F)cc1[N+](=O)[O-],–,12.6%

SMILES,Potency,activation
CCC#N,–,-0.786%
CCS(=O)(=O)CCSP(=O)(OC)OC,–,11.6%
CCCCc1ccc(O)cc1,–,-0.388%
CC(CC(C#N)(c1ccccc1)c1ccccc1)N(C)C (stereo not given),27.2 µM (active),–
CCOP(=S)(OCC)SCSP(=S)(OCC)OCC,27.3 µM (active),–
CCOP(=O)(OCC)OP(=O)(OCC)OCC,–,-3.25%
CCCCOC(=O)c1ccccc1C(=O)O,–,-0.307%
O=C(CCN1CC1)OCC(CO)(COC(=O)CCN1CC1)COC(=O)CCN1CC1,–,-0.0674%
COP(=S)(OC)Oc1ccc(S(N)(=O)=O)cc1,–,1.79% [at 42.5 µM]
COc1cc2c(cc1OC)[C@@]13CCN4CC5=CCO[C@H]6CC(=O)N2[C@H]1[C@H]6[C@H]5C[C@H]43,–,2.21%
N#CCBr,–,-4.51%
CCc1cc2c(s1)-n1c(C)nnc1CN=C2c1ccccc1Cl,–,5.57% [at 42.5 µM]
COc1cc(OC)nc(NC(=O)NS(=O)(=O)c2ncccc2OCC(F)(F)F)n1,–,-3.17%
COc1ccc(C(=O)N2CCCC2=O)cc1,–,-2.01% [at 42.5 µM]
OC(c1ccc(F)cc1)(c1cncnc1)c1ccccc1Cl (stereo not given),–,-0.54%
Oc1c(Cl)cccc1Cl,–,-0.132%
COC(=O)C(C)Oc1ccc(Oc2ccc(Cl)cc2Cl)cc1 (stereo not given),–,-2.65%
CN1CCC(O)(c2ccc(F)cc2)C(C(=O)c2ccc(F)cc2)C1 (stereo not given),–,5.87% [at 42.5 µM]
CCCCCCBr,–,-3.46%
CSc1ccc(C(=O)C(C)(C)N2CCOCC2)cc1,30.6 µM (active),–
